# Test results taken from PubChem BioAssay AID1839 (Johns Hopkins Ion Channel Center, 2009).
# Screen size: about 2,400 compounds; about 220 (9.2%) were called active.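 The calls were made as follows: active = signal change above the mean of dofetilide-free buffer controls plus 3 SD, so a positive margin; inactive = the rest.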 The sample as a whole holds a higher share of actives than the screen did.
# Assay: nonspecific flux effects in parental CHO-K1, confirmation, counter-screen for hERG block protection project, cell-based, CHO-K1 parental line, FluxOR thallium flux (AID 1839);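 also: compounds applied alone with no dofetilide to cells lacking hERG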
# Conditions: CHO-K1 parental cells, FluxOR thallium flux fluorescence; at 10 µM
row,Compound,"signal change vs control minus 3*SD hit threshold (margin above threshold, higher = more increase)"
1,O=C(NC(=S)N1CCCCCC1)c1ccc(Cl)cc1Cl,-16.7% (inactive)
2,CC(=O)c1c(N)[nH]c(-c2ccccc2)nc1=S,-6.7% (inactive)
3,O=c1c(-c2ccccc2)nc(-c2ccccc2)cn1O,27.1% (active)
4,Cc1ccc(-c2nc(N)s[n+]2-c2ccccc2)cc1,-7.8% (inactive)
5,C/C(=N\NC(=O)c1cc2ccccc2cc1O)c1ccccn1,-32.4% (inactive)
6,C[n+]1ccccc1COc1ccc(C(C)(C)C)cc1,-20.4% (inactive)
7,Oc1c(Br)cc(Br)cc1C=Nc1ccc2[nH]ncc2c1,11% (active)
8,Cc1ccc(C(=O)NC(C)c2ccc(C)c(C)c2)s1 (stereo not given),-19% (inactive)
9,CC(C)NC(=S)N/N=C/c1ccc(C(C)(C)C)cc1,-20.4% (inactive)
10,CCOC(=O)c1c(NC(=S)NC)sc2c1CCCC2,-11% (inactive)
11,c1ccc(-c2ccc(-c3ccncn3)cc2)cc1,-28.8% (inactive)
12,Cc1sc2nc[nH]c(=S)c2c1-c1ccccc1,9.4% (active)
13,CC(=O)Nc1ccc(NC(=O)CSc2ncc(C(=O)Nc3ccc(Cl)cc3)c(=O)n2C)cc1,-22.1% (inactive)
14,Cc1cccc(C)c1NC(=O)Cn1cnc2c(=O)n(C)c(=O)n(C)c21,-26.9% (inactive)
15,O=c1c2ccccc2nc(-c2ccc(Cl)c(Cl)c2)n1O,20.1% (active)
16,CCOC(=O)CC(=O)CSc1nc2c(C)c(C)ccc2cc1C,-25% (inactive)
17,Cc1sc2nc(CN3CCOCC3)[nH]c(=S)c2c1C,21.4% (active)
18,Cc1ccccc1NC1=C/C(=N\S(=O)(=O)c2ccc(C(=O)O)cc2)c2ccccc2C1=O,-22% (inactive)
19,C=CCn1c(=S)[nH]c2ccc(Br)cc2c1=O,-17.4% (inactive)
20,S=c1[nH]c2cc(-c3ccccc3)ccc2o1,38.6% (active)
21,Cc1nc(NCc2cccnc2)c2c3c(sc2n1)CC(C)CC3 (stereo not given),5.6% (active)
22,CC(=O)Cn1c(=O)c2c(nc3n2CCCN3Cc2ccccc2)n(C)c1=O,-25.8% (inactive)
23,Cc1ccc(N=Nc2ccc(O)c3ncccc23)cc1,-33.4% (inactive)
24,COc1cccc(-n2nc(C(=O)O)c3ccccc3c2=O)c1,4.7% (active)
25,Cc1c(C)c2ccc(OCC(=O)N[C@@H](Cc3ccccc3)C(=O)O)cc2oc1=O,-15.2% (inactive)
26,O=C(NCc1cccs1)C1CC(c2ccc(F)cc2)=NO1 (stereo not given),-40.3% (inactive)
27,Cc1ccc(C(=O)N/N=C(/CC(=O)c2cccs2)C(F)(F)F)cc1,-22.1% (inactive)
28,O=c1[nH]c2ccc(S(=O)(=O)NCc3ccccc3)cc2[nH]1,-30.8% (inactive)
29,O=C(NC(=S)N1CCc2ccccc21)c1ccccc1Br,48.4% (active)
30,CN(C(=S)NC(=O)c1ccccc1)C1CCCCC1,-23.6% (inactive)
